Data as given in PubChem BioAssay (NCATS).
Records with an inconclusive call do not appear. Values without a mark were called inactive. Activity calls are given as the source filed them. Calls come from the whole dose curve; as a rule, active = well fitted inhibition curve with a large enough effect; inconclusive = small, poorly fitted or top-dose-only effect; inactive = flat fitted curve, though single readings scatter.
Potency is the fitted concentration of half-maximal effect.

What follows are compounds tested on DFO2036 (assay: qHTS profiling for inhibitors of Plasmodium falciparum proliferation (AID 504749; note: nearly all actives have a fitted effect of over 60% in size;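 for activity, negative = inhibition: 0% = DMSO vehicle and full inhibition = artemisinin control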)). Conditions: P. falciparum in erythrocytes, SYBR Green DNA, 72 h; series mostly up to 28.7 µM; activity, negative = inhibition: at the top concentration.
Description: NIH National Institute of Allergy and Infectious Diseases [NIAID] NIH Chemical Genomics Center [NCGC] MLPCN Grant: None Assay Provider: Xinzhuan Su, NIAID NCGC Assay Overview: Plasmodium falciparum is a virulent malarial parasite that kills 1-2 million people worldwide each year. Transmitted by mosquitoes, the sporozoite form of the parasite enters the blood stream to infect hepatocytes, where they become merozoites that infect red blood cells (erythrocytes). Within erythrocytes, merozoites begin a […] cycle of growth and division, after which the parasite is released to infect new red blood cells. Gametocytes, which form within erythrocytes as well, circulate in the bloodstream and are ingested by the mosquito, thereby completing the life cycle. To profile malarial isolates for differential chemical responses and to identify inhibitors of malarial growth, an assay that measures P. falciparum growth and replication within erythrocytes was employed. This assay uses a DNA binding fluorescent dye (SYBR Green) to detect parasite DNA following cell lysis. Because mature erythrocytes lack DNA, only Plasmodium-derived DNA is detected.
NCGC Assay Protocol Summary: The SYBR Green viability assay was adapted from a method described previously (Plouffe et al., 2008). For screening 3 ul culture medium was dispensed into 1536 well black clear bottom plates (Aurora Biotechnologies) using a Multidrop Combi (Thermo Fisher Scientific Inc.), 23 nL compounds in DMSO were added by a pin tool (Kalypsys), and 5 ul of erythrocytes infected with P. falciparum (0.3% parasitemia, 2.5% hematocrit final concentration) were added. The plates were incubated at 37 C in a humidified incubator in 5% CO2 for 72 h, and 2 ul lysis buffer (20 mM Tris HCl, 10 mM EDTA, 0.16% saponin, 1.6% triton X, 10X SYBR Green I supplied as 10,000X […] by Invitrogen) was added to each well. The plates were mixed for 25 sec with gentle shaking and incubated overnight at room temperature in the dark. The following morning, fluorescence intensity at 485(14) nm excitation and 535(25) nm emission wavelengths was measured on an EnVision (Perkin Elmer) plate reader. Plate reads were normalized relative to the control inhibitor (0.29 uM artemisinin) and vehicle (DMSO) wells present on each plate and then corrected by an algorithm using vehicle-only control plates at the beginning and end of the compound plate stack.
With `CO[C@H]1/C=C/O[C@@]2(C)Oc3c(C)c(O)c4c(O)c(c(/C=N\N5CCN(C6CCCC6)CC5)c(O)c4c3C2=O)NC(=O)/C(C)=C\C=C\[C@H](C)[C@H](O)[C@@H](C)[C@@H](O)[C@@H](C)[C@H](OC(C)=O)[C@@H]1C` the Potency was 1.41 µM (active).
With `Oc1ccc(/C=C\c2cc(O)cc(O)c2)cc1` the “activity, negative = inhibition” value was 10.9% [at 12.8 µM].
`COc1ccc(CCNC[C@@H](O)c2ccc(O)cc2)cc1OC` was tested, and the “activity, negative = inhibition” value was 5.06%.
With `CN1C[C@H](C(=O)N[C@]2(C)O[C@@]3(O)C4CCCN4C(=O)[C@H](Cc4ccccc4)N3C2=O)C[C@@H]2c3cccc4[nH]cc(c34)C[C@H]21` (some centres undefined) the Potency was 7.94 µM (active).
`C=C1/C(=C\C=C2/CCC[C@]3(C)[C@@H]([C@H](C)CCCC(C)(C)O)CC[C@@H]23)C[C@@H](O)C[C@@H]1O` was tested, and the “activity, negative = inhibition” value was 7.99%.
For `C=C1CCC2[C@](C)(CO)C(O)CC[C@]2(C)C1C/C=C1/C(=O)OCC1O` (some centres undefined), the “activity, negative = inhibition” value was -24.8%.
In the case of `CC(C)C[C@H]1C(=O)N2CCCC2[C@]2(O)O[C@](NC(=O)[C@@H]3C=C4c5cccc6[nH]c(Br)c(c56)C[C@H]4N(C)C3)(C(C)C)C(=O)N12` (some centres undefined), the Potency is reported as 11.2 µM (active).
With `CC(/C=C1\SC(=S)N(CC(=O)O)C1=O)=C\c1ccccc1` the “activity, negative = inhibition” value was 1.74%.
`C[C@@H]1[C@H](O)[C@@H](C)/C=C/C=C/C=C/C=C/C=C/C=C/C=C/[C@H](O[C@@H]2O[C@H](C)[C@@H](O)[C@H](N)[C@@H]2O)C[C@@H]2O[C@](O)(C[C@@H](O)C[C@@H](O)[C@H](O)CC[C@@H](O)C[C@@H](O)CC(=O)O[C@H]1C)C[C@H](O)[C@H]2C(=O)O` was tested, and the “activity, negative = inhibition” value was -5.71%.
In the case of `C[C@@]12C(=O)OC(=O)[C@]1(C)[C@H]1CC[C@@H]2O1`, the Potency is reported as 3.98 µM (active).
In the case of `COc1cc2c(cc1OC)C(c1ccccc1)CN(C)CC2` (centres undefined), the “activity, negative = inhibition” value is reported as -28.4%.
`N[C@H](Cc1ccc(O)c(O)c1)C(=O)O` was tested, and the “activity, negative = inhibition” value was 16.3%.
`CN=C(N)NCCCC(N)C(=O)O` (centres undefined) was tested, and the “activity, negative = inhibition” value was 11%.
For `CN1C(=O)CCC1c1cccnc1` (centres undefined), the “activity, negative = inhibition” value was -3.92%.
